In the library only some 3.5% were active in any assay of this set; here they are far more common.
Anthrax LF prot = blocks Bacillus anthracis lethal factor protease; P15917; multiplex microsphere protease cleavage assay, LF; inhibition, % at 10 µM; 0.12% of 360,000 active; AID 588501; further: plate controls were buffer without enzyme for full effect and enzyme alone for no effect
Target sequence (P15917 whole entry, looked up): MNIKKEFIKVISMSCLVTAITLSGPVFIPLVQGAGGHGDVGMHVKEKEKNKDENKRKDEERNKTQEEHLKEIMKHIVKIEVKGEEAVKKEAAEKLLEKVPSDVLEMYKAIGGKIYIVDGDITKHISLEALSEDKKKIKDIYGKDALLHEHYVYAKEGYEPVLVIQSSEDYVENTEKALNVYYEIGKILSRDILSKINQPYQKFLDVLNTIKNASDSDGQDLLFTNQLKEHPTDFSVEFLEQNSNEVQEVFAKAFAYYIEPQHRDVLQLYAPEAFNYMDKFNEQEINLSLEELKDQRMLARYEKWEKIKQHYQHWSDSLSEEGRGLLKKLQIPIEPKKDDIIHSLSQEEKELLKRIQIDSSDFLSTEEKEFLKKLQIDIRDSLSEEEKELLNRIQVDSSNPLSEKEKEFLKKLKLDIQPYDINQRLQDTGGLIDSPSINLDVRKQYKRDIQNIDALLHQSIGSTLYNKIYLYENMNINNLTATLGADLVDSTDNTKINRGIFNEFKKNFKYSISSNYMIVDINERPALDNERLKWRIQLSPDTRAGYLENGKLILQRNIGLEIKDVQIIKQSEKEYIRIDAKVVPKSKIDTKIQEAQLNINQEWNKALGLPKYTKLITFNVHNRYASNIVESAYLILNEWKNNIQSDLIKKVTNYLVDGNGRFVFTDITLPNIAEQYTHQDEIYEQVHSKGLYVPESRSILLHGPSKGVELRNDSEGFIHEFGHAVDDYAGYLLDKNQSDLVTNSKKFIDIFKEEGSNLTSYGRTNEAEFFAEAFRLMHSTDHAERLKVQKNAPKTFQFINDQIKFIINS
BoNT A protease = BoNT A light chain protease inhibition | multiplex microsphere protease substrate cleavage, flow cytometry | inhibition, % at 10 µM | 0.17% of 360,000 active | AID 588499; further: plate controls were buffer without enzyme for full effect and enzyme alone for no effect
Autofluor counter = flagged as autofluorescent in microsphere protease counterscreen. 3.1% of 360,000 active. fluorescence intensity (test concentration not listed). compound autofluorescence counterscreen, microsphere flow cytometry; stronger effect = higher value; in the data active means fluorescence intensity above about 16000; inconclusive means no clear call, values can overlap the other calls
BoNT F protease = blocks Botulinum neurotoxin F light chain protease; Multiplex microsphere protease cleavage assay, flow cytometry; 0.22% of 360,000 active; AID 588497; inhibition, % at 10 µM; in the data active means inhibition above about 35%, passing the limit was not always enough; inconclusive means no clear call, values can overlap the other calls; further: plate controls were buffer without enzyme for full effect and enzyme alone for no effect
Starred values were filed as active, the others as inactive; ? = inconclusive. Unless noted, no stated cut-off is given here; in the data, active means inhibition above about 30%; inconclusive means no clear call, values can overlap the other calls; inactive means below that.

SMILES | Anthrax LF prot | BoNT A protease | Autofluor counter | BoNT F protease
CCn1c(CSCc2ccccc2)n[nH]c1=S | -3.4 | -0.5 | 4853 | -3.6
CN(C)c1nc(N)c2nccnc2n1 | -0.7 | -0.3 | 2759 | -6.7
COc1cc(CNCC(C)C)c(Br)cc1OCC(=O)NCc1ccccc1 | -4.9 | -0.5 | 16297* | -7.8
COCCCNC(=S)NNC(=O)c1cccnc1 | -1.7 | 0.1 | 20168* | -1.8
N#Cc1ccc(NC(=O)N2CCC(c3nc4c(nnn4Cc4cccc(Cl)c4)c(=O)[nH]3)CC2)cc1 | -0.8 | -0.2 | 20736* | -3.6
CCN(CC(=O)Nc1ccc2c(c1)OCCO2)S(=O)(=O)c1ccc(C)cc1 | 2.4 | -2.4 | 17435* | -3.7
O=C(Nc1ccc2c(c1)OCO2)c1cccc(S(=O)(=O)N2CCCC2)c1 | -6.8 | 2.3 | 21861* | -0.3
CNC(=O)c1csc(-c2ccc(C)cc2)n1 | -9.0 | 2.1 | 20516* | 2.7
Cc1c(C(=O)N(CC(C)C)c2c(N)n(Cc3ccccc3)c(=O)[nH]c2=O)sc2nc3n(c(=O)c12)CCC3 | 32.3* | 3.7 | ? | 2.5
CCOCCn1c(N2CCN(c3ccc(OC)cc3)CC2)nc2c1c(=O)n(C)c(=O)n2C | -1.8 | -0.1 | 2474 | -1.8
Cc1cc(C)nc(N2CCC(C(=O)Nc3nnc(C)s3)CC2)n1 | -12.5 | ? | 18862* | 2.1
Cc1ccc(NC(=O)C2CCN(S(C)(=O)=O)CC2)cc1 | 3.2 | ? | 22760* | -8.6
CC(=O)Nc1ccc2c(c1)nc1n2CCSC1 | -1.1 | 4.7 | 18041* | 1.1
O=C(Nc1cc(C(F)(F)F)ccc1F)C1Cc2c(-c3ccccc3Oc3ccccc3)ccnc2O1 (centres undefined) | -2.3 | -0.2 | 3303 | -5.5
CCCc1ccc(OCc2ccc(C(=O)OC)o2)c(OC)c1 | -1.6 | 1.0 | 23181* | 0.9
Cn1nccc1-c1ccc(C(=O)NCc2ccc(Cl)cc2)c2occc12 | 0.6 | -0.2 | 3804 | -4.0
O=C(NCCCN1CCOCC1)C(C(=O)c1ccccc1)n1ccccc1=O (centres undefined) | -1.2 | 1.2 | 22755* | 0.7
COC(=O)C1=C(C)NC(C)=C(C(=O)OC)C1c1cn(-c2ccccc2)nc1-c1ccco1 | -2.3 | -1.5 | 16749* | -5.2
Cc1ccc(F)c(S(=O)(=O)NC(=O)C2(C)CCN2C(=O)c2cccc3ccccc23)c1 (centres undefined) | -2.5 | -0.3 | 3450 | -3.1
COCCCNC(=S)NNC(=O)c1ccc2c(c1)OCO2 | 1.4 | -0.5 | 3606 | -9.1
C=CCn1c(SCc2nc3ccccc3[nH]2)nnc1-c1ccccn1 | -3.9 | ? | 18300* | 5.5
CC(=O)/C(=N\Nc1ccccc1)Sc1nnc(-c2ccccc2)n1-c1ccccc1 | -1.9 | -0.4 | 2531 | -0.9
COc1cc2c(cc1OC)CN(C(=O)CCCN1C(=O)c3ccccc3C1=O)CC2 | -1.8 | ? | 22299* | -1.9
Cc1ccc2nc(-c3ccccc3)cc(C(=O)N3CCc4ccccc4C3)c2c1 | 1.6 | ? | 23070* | 4.8
CCN1CCN(c2ccc(S(=O)(=O)N3CCOCC3)cc2NC(=O)CC(NC(C)=O)c2ccccc2)CC1 (centres undefined) | -5.7 | 0.5 | 2739 | -10.2
SMILES | Anthrax LF prot | BoNT A protease | Autofluor counter | BoNT F protease
Cc1cccc2nc3c(nc12)-c1ccccc1C3=O | -3.1 | ? | 3347 | ?
O=C(COC(=O)c1ccccn1)NCc1ccc(Cl)cc1Cl | -0.6 | -2.8 | 9588 | -6.7
CC(C)c1ccc(C2OCC(C)([N+](=O)[O-])CO2)cc1 (centres undefined) | 2.9 | -0.2 | 3478 | -1.5
CCN(CC)Cc1c(C(=O)N/N=C/c2ccncc2)nnn1-c1nonc1N | 4.1 | 0.7 | 3423 | -19.0
CCSc1nnc(NC(=O)/C=C/c2ccco2)s1 | -1.0 | 0.2 | 4651 | -1.5
CN(C)CCN1CCN(C2CN(CCc3ccccc3)S(=O)(=O)C2)CC1 (centres undefined) | -2.6 | -0.2 | 6330 | -1.8
COC(=O)c1ccc(SCC(=O)NCc2ccccc2)c([N+](=O)[O-])c1 | 3.1 | -2.8 | 3848 | 11.2
COc1cc(NC(=O)CSc2ncccc2C(=O)OC(C)C)cc(OC)c1 | 0.5 | -2.0 | 23173* | -3.0
O=C(O)C(c1ccccc1)N1C(=O)/C(=C\c2ccc(-c3ccccc3Cl)o2)SC1=S (centres undefined) | 18.4 | 41.1* | 3117 | 8.9
NC(=O)C(c1ccc(Cl)cc1)c1ncc(C(F)(F)F)cc1Cl (centres undefined) | 8.1 | -3.1 | 10960 | -5.1
CCCNC(=O)c1cc(Cl)c(NC(=O)C2=CSCCO2)cc1OC | -1.5 | 1.1 | 5254 | -6.9
Cc1cc(C)cc(C(=O)Oc2coc(CSc3nnc(NC(=O)C4CC4)s3)cc2=O)c1 | -0.6 | 38.2* | 2288 | 5.2
CC1(C)CC(NS(=O)(=O)c2ccc(S(=O)(=O)N3CCOCC3)cc2)CCO1 (centres undefined) | -5.2 | -1.0 | 19550* | -0.9
CN(C(=O)c1ccc(NC(=O)Cc2cccc(NC(=O)C3CCCN(C(=O)C4CC4)C3)c2)cc1)C1CC1 (centres undefined) | -4.8 | -0.1 | 3792 | -3.2
COc1ccc(-c2csc(N(CCCN(C)C)C(=O)c3cccs3)n2)cc1 | 0.3 | ? | 21006* | -5.6
COc1ccccc1Oc1coc2cc(OCC(N)=O)ccc2c1=O | 18.6 | 0.2 | 3638 | 40.9*
CC1C(=O)N(Cc2cn(Cc3ccco3)nn2)CCS(=O)(=O)N1Cc1ccc(-c2ccc(F)cc2Cl)cc1 (centres undefined) | 0.5 | -0.7 | 5945 | -0.2
COc1cc(C(=S)N2CCCCC2)ccc1OCC(=O)N1CCCC1 | -5.1 | 0.5 | 4046 | 14.2
CCOC(=O)N1CCN(C(=O)COc2ccc(S(=O)(=O)Nc3ccc(OCC)cc3)cc2)CC1 | -8.5 | ? | 17078* | -6.3
CCCC(=O)Nc1nc2n(n1)C(c1ccccc1)CC(=O)N2 (centres undefined) | -0.9 | -2.4 | 17011* | -0.5
COc1nn(C(C)C(=O)N2N=C(C(F)F)CC2(O)C(F)F)cc1[N+](=O)[O-] (centres undefined) | 3.0 | -1.1 | 20181* | -0.7
CCNc1nc(NCC)nc(OCCNS(=O)(=O)c2cc(C)ccc2C)n1 | 0.9 | ? | 21064* | -3.7
COCC(=O)Nc1nc(-c2ccccc2)c(C)s1 | -0.8 | -1.4 | 19856* | -1.5
CN1/C(=C\C=C2C(=O)NC(=S)NC2=O)C(C)(C)c2ccccc21 | -11.7 | -13.0 | 14576 | -60.1
COc1cccc(-c2cccc3c2NC(=O)C3(C)Cc2ccccc2F)c1 (centres undefined) | -4.1 | -0.1 | 2948 | -5.3
SMILES | Anthrax LF prot | BoNT A protease | Autofluor counter | BoNT F protease
Cc1cc(C)n(-c2nnc(NC(C)(C)C)nn2)n1 | -1.6 | 1.1 | 2650 | -0.6
COc1cc(C(=O)Nc2nc3ccccc3[nH]2)ccc1OC(F)F | -10.8 | -0.4 | 4408 | 1.5
COC(=O)Cn1ccnc1[N+](=O)[O-] | -5.9 | -0.6 | 3114 | -1.1
CC1(C(=O)Nc2cccc3cccnc23)CCN1C(=O)CC1CC1 (centres undefined) | -1.2 | 0.2 | 3598 | 1.4
CC(=O)[C@@H]1[C@@H](C(=O)c2ccccc2)[C@]2(C(=O)Nc3ccccc32)[C@H]2C=Cc3cc(F)ccc3N12 | 2.2 | 4.4 | 3170 | -9.1
O=C(CCNc1ccccc1)c1cccc([N+](=O)[O-])c1 | -9.1 | 6.6 | 20571* | 4.3
O=C(Nc1ccccc1Cl)c1cc(C2CCCN(C(=O)c3ccccc3)C2)on1 (centres undefined) | -0.5 | 0.1 | 3955 | -0.1
